Rab9 promoter act: Rab9 promoter activation; Huh7 Rab9 promoter-luciferase reporter, luminescence, 24 h; Potency, µM (series often up to 9.22 µM), without a hit: top-dose activation, negative = inhibition, usual class: activators; 320,000 tested, 2.8% active; AID 485297; also: % of control where 0% means no effect; nearly all actives have a fitted effect of over 60% in size
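Quantitative HTS format; Huh7 Rab9-luciferase reporter cells (1500/well) receive compound 2 h post-plating, incubate 24 h at 37 °C, then get luciferase reagent for 10 min before luminescence reading.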
ELG1 genotoxic: genotoxicity induction in ELG1-luciferase HEK293T cells; 330,000 tested, 1.3% active; HEK293T ELG1-luciferase reporter, luminescence, 16 h; Potency, µM (top dose mostly 46 µM), for the others: at the highest dose activity change, positive = activation, most hits filed as activators; also: % of control where 0% means no effect; nearly all actives have a fitted effect of over 60% in size
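HEK293T cells expressing luciferase-tagged ELG1 were exposed to compound or DMSO vehicle for 16 hr at 37 °C and 5% CO2. Luciferase activity was then measured with ONE-Glo after 30 min at room temperature.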
Luc counter: counter-screen: inhibitors of Kinase-Glo firefly luciferase; Q27757; Kinase-Glo luciferase, ATP luminescence, 8 min; Potency, µM (top dose mostly 38.3 µM), for inactives: at the highest dose activity change, negative = inhibition, most hits filed as inhibitors; 200,000 tested, 0.28% active; AID 1379; also: % is scaled to controls: 0 for no effect and ±100 for the full control effect; nearly all actives have a fitted effect of over 60% in size
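Recombinant Kinase-Glo luciferase, 10 uM ATP (linear range), luciferin; imidazole pH 7.2 / KCl / MgCl2 / Tween / BSA buffer; 8 min RT; luminescence.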
NPC1 prom act: NPC1 promoter activation; Huh7 NPC1 promoter luciferase reporter, 24 h; Potency, µM (series often up to 9.22 µM), without a hit: at the highest dose activation, hits mostly activators; 320,000 tested, 2.4% active; also: % of control where 0% means no effect; nearly all actives have a fitted effect of over 60% in size
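Luciferase expression driven by the NPC1 promoter was measured in stably transfected Huh7 cells after a 24 h compound incubation, using a luciferase reagent and a luminescence read.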
FLuc modulator: firefly luciferase modulation, counter-screen for miR-21 project | P08659 | purified FLuc, Km substrates, luminescence inhibition | Potency, µM (top dose mostly 57.5 µM), for inactives: top-dose activity change, negative = inhibition, hits mostly inhibitors | 360,000 tested, 6.9% active | AID 588342;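 also: plate controls were vehicle for no effect and reference inhibitor for full effect; nearly all actives have a fitted effect of over 55% in size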
Target sequence (P08659 whole entry, looked up): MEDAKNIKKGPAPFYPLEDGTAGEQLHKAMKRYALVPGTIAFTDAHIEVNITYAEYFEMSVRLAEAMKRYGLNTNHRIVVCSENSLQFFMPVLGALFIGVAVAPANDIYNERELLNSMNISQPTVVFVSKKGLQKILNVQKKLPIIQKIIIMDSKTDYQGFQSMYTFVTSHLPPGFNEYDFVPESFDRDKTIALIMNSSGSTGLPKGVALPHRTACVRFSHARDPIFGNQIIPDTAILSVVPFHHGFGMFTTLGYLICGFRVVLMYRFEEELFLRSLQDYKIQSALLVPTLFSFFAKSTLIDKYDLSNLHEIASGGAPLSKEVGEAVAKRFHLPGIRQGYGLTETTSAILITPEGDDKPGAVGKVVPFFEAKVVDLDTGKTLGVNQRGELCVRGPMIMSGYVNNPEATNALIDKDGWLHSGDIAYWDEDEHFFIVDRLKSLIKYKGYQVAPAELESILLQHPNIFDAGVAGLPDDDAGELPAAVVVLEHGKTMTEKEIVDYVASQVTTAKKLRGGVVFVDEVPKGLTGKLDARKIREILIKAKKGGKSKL
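Biochemical qHTS of compounds, final roughly 60 µM downward over six points, against 10 nM purified firefly luciferase using Km concentrations of substrates (10 uM D-luciferin, 10 uM ATP) in Tris acetate pH 7.5 buffer; luminescence output.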
SMN2 splice up: SMN2 splice variant enhancement; HEK293 SMN2-luciferase splicing reporter, luminescence, 30-36 h; Potency, µM (series often up to 46.1 µM), for the others: at the top dose activity change, positive = activation, actives largely listed as activators; 210,000 tested, 2.8% active; also: % of control where 0% means no effect; nearly all actives have a fitted effect of over 55% in size
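HEK293 cells carry an SMN2 […]–luciferase reporter in which exon 7 inclusion puts luciferase in frame. Cells were plated 10-12 h before compound addition, then incubated 30-36 h at 37C. ONE-Glo luminescence was read; sodium butyrate at 4.5 mM final served as control.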
* hit, by the source's call; [ ] = another dose, or the depositor's remark. This is a sample that favours compounds with a hit; in the whole collection about 7.3% have one here. Calls follow the shape of the dose curve; as a rule, active = well fitted curve in the direction sought with a large enough effect; inconclusive = small, poorly fitted or top-dose-only effect, or another doubt; inactive = no such curve, though single readings can be large; an effect the other way counts as inactive or inconclusive. Potency is read from the fitted curve at half-maximal effect.

`CCOC(=O)c1ccc(CN(Cc2ccccc2C)S(=O)(=O)c2ccc(F)c(C)c2)cc1` gave FLuc modulator -5%.
Cc1ccc(OCc2nc(-c3cccnc3)no2)cc1C was read as Rab9 promoter act 17%, ELG1 genotoxic 11%, Luc counter -5%, NPC1 prom act 14%, FLuc modulator inconclusive and SMN2 splice up 15%.
Screening Nc1ccc(C#Cc2ccc3c(=O)c4ccccc4oc3c2)cc1 returned Rab9 promoter act 3.5µM*, ELG1 genotoxic inconclusive, NPC1 prom act 2.2µM* and FLuc modulator inconclusive.
`COc1ccc2c(c1OC)C(=O)N(c1ccc(F)cc1)C2` gave Rab9 promoter act 1.3µM*, ELG1 genotoxic inconclusive, NPC1 prom act 2µM* and FLuc modulator 8.5µM*.
`O=[N+]([O-])c1ccccc1Nc1nc(-c2cccnc2)cs1` gave Rab9 promoter act 28%, ELG1 genotoxic inconclusive, NPC1 prom act inconclusive and FLuc modulator 11µM*.
CC(=O)c1ccc(N2CCN(C(=O)NCc3noc4ccc(C)cc34)CC2)cc1 was read as FLuc modulator -11%.
COc1cccc(-n2c(-c3ccco3)nc3c(cnn3-c3ccc(C)cc3)c2=O)c1 was read as FLuc modulator -5% and SMN2 splice up -35%.
Screening CCCCc1nc2cc(C(=O)N3CCCC(COC)C3)ccc2o1 (stereo not drawn) returned Rab9 promoter act 4µM*, ELG1 genotoxic inconclusive, NPC1 prom act 4µM* and FLuc modulator 17µM*.
O=C(Nc1ccc(F)c(Cl)c1)c1ccc2c(=O)n3c(nc2c1)CCCCC3 was read as Rab9 promoter act 1.8µM*, ELG1 genotoxic -9%, NPC1 prom act 3.2µM* and FLuc modulator 6.7µM*.
COc1cc(CNCCSc2nnnn2C)ccc1OCc1ccccc1C was read as FLuc modulator -2% and SMN2 splice up -18%.
Cn1cnc([N+](=O)[O-])c1SCC(=O)O was read as Luc counter -5%[7.66 µM] and SMN2 splice up -6%[9.22 µM].
`O=C(N/N=C/c1ccncc1)c1cc2ccccc2o1` gave Rab9 promoter act -2%, ELG1 genotoxic 2%, Luc counter 1%, NPC1 prom act -3%, FLuc modulator 21µM* and SMN2 splice up 14%.
For COC(=O)c1c(C)[nH]c(C(C)=O)c1C the results were Rab9 promoter act -1%, ELG1 genotoxic 0%, Luc counter -8%, NPC1 prom act -1%, FLuc modulator 8% and SMN2 splice up -24%.
`Brc1ccc(C=Nc2ccc(Nc3ccccc3)cc2)s1` gave Rab9 promoter act -4%, ELG1 genotoxic 7%, Luc counter 1%, NPC1 prom act -11%, FLuc modulator 24µM* and SMN2 splice up 17%.
For N#C/C(=C\c1ccccc1)C(=O)Nc1ccccn1 the results were Rab9 promoter act 5%, ELG1 genotoxic 0%, NPC1 prom act 0% and FLuc modulator 15µM*.
`C[N+](C)(C)CC(=O)N/N=C\c1ccncc1` gave Luc counter -1%[7.66 µM] and SMN2 splice up -6%[9.22 µM].
`CC(C)C(NS(=O)(=O)c1ccc2c(c1)oc(=O)n2C)C(=O)N1CCN(c2cccc(Cl)c2)CC1` (stereo not drawn) gave FLuc modulator 5% and SMN2 splice up 31%.
For COC(=O)c1ccc(OC(=O)c2ccccc2F)cc1 the results were Rab9 promoter act -2%, ELG1 genotoxic 2%, Luc counter -3%, NPC1 prom act 1%, FLuc modulator 13µM* and SMN2 splice up -4%.
For COCc1cc(C)nc2sc(C(=O)Nc3nccs3)c(N)c12 the results were Rab9 promoter act inconclusive, ELG1 genotoxic 19%, Luc counter 0%, NPC1 prom act inconclusive, FLuc modulator 17µM* and SMN2 splice up 12%.
Screening CCOc1cnc(-c2c(-c3c(Cl)cccc3Cl)noc2C)o1 returned Rab9 promoter act 2%, ELG1 genotoxic 1%, Luc counter 3%, NPC1 prom act 0%, FLuc modulator -2% and SMN2 splice up -9%.
`CCOC(=O)CC(=O)CSc1ncnc2c1nnn2-c1ccc(F)cc1` gave Rab9 promoter act 5%, ELG1 genotoxic 0%, Luc counter 1%, NPC1 prom act -1%, FLuc modulator inconclusive and SMN2 splice up -8%.
CC(C)(C)c1ccc(-n2ncc3c2CCCC3NC(=O)c2csnn2)cc1 (stereo not drawn) was read as Rab9 promoter act -5%, ELG1 genotoxic -4%, NPC1 prom act -7% and FLuc modulator -5%.
For Cc1ccc(NC(=O)CCSCCC(=O)Nc2ccc(C)c(C)c2)cc1C the results were Rab9 promoter act -4%, ELG1 genotoxic 0%, Luc counter -7%, NPC1 prom act -1%, FLuc modulator 17µM* and SMN2 splice up -1%.
For CCOc1ccc2nc(NC(=O)CS(=O)(=O)c3ccccc3)sc2c1 the results were Rab9 promoter act 1%, ELG1 genotoxic 21%, Luc counter -3%, NPC1 prom act -1%, FLuc modulator 12µM* and SMN2 splice up 6%.
`O=c1cc(CF)[nH]c(=S)[nH]1` gave Luc counter -5%[7.66 µM] and SMN2 splice up -12%[9.22 µM].
`CC(C)(C)c1cc2nc(N)nc(N)n2n1` gave Rab9 promoter act -8%, ELG1 genotoxic 1%, NPC1 prom act 0% and FLuc modulator -18%.
For CCOc1ccc(Cn2c(CNS(=O)(=O)c3cccs3)nc3cccnc32)cc1 the results were FLuc modulator 7%.
`COc1ccc(CNC(=O)c2ccc3c(c2)nc2n3CCCCC2)cc1` gave FLuc modulator 17µM*.
Screening Cn1c(SCC(=O)Nc2nnc(-c3ccccc3)o2)nnc1C1CC1 returned Rab9 promoter act 0%, ELG1 genotoxic 1%, NPC1 prom act 1% and FLuc modulator 13µM*.
For CCN(CC)S(=O)(=O)c1cc(-c2nnc(-c3ccc(Br)cc3)o2)ccc1Br the results were Rab9 promoter act -5%, ELG1 genotoxic 0%, Luc counter 1%, NPC1 prom act -4%, FLuc modulator -7% and SMN2 splice up -62%.
`C=C(C(C)=O)C(O)c1ccc2ccccc2c1` (stereo not drawn) gave Luc counter -6% and SMN2 splice up 1%.
COc1cccc(C(=O)/C=C/Nc2ccc(S(=O)(=O)Nc3ccc(C(C)=O)cc3)cc2)c1 was read as Rab9 promoter act 0%, ELG1 genotoxic 11%, NPC1 prom act -1% and FLuc modulator inconclusive.
O=C(Nc1ccc2c(c1)OCO2)c1ccccn1 was read as Rab9 promoter act 1.4µM*, ELG1 genotoxic inconclusive, NPC1 prom act 1.8µM* and FLuc modulator 9.5µM*.
